Test systems include NCI-H23 lung; NCI-H226 lung; NCI-H322M lung; HOP-62 NSCLC; NCI-H460 lung; HOP-92 NSCLC; NCI-H522 lung; A549/ATCC NSCLC; 786-0 renal; COLO 205 colon; DU-145 prostate; K-562 leukemia; MALME-3M melanoma; MDA-MB-231 breast; RXF 393 renal; SF-268 CNS; SF-295 CNS; SF-539 CNS; UACC-257 melanoma; M14 melanoma.
Holding throughout (test): NCI-60 one-dose screen, 48 h (100 = growth as untreated, 0 = no growth, -100 = all killed)
Common to all, as to conditions: 10 µM unless noted

Each structure is given as a SMILES string. The panel holds about 83,000 compounds, 20% with a hit somewhere; the sample as a whole holds those more often.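 96-well plates, one dose, 48 hours. Percent growth reported; active if below 10.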 A number with no mark means an inactive call. Calls of active or inactive are those of the source.

As to `CC(=O)OCC(=O)O[C@@H]1C[C@]2(C(C)C)O[C@@]1(C)[C@@H]1CC[C@@H](C)[C@H]1[C@@H]2OC(=O)/C=C/c1ccccc1`, the growth with NCI-H23 lung was 89.7%; in the test with NCI-H226 lung it was 68.4%; in the test on NCI-H322M lung, 84.8%; with HOP-62 NSCLC, 86.7%; in the test on NCI-H460 lung, 90.2%; in the test on HOP-92 NSCLC, 67.4%. For the same molecule, the growth in the test on NCI-H522 lung is 78.1%; in the test with A549/ATCC NSCLC, 71.7%; in the test with 786-0 renal, 66.3%; with COLO 205 colon, 97.5%; in the test on DU-145 prostate, 101%; with K-562 leukemia, 67.5%. For the same molecule, the growth was 101% with MALME-3M melanoma; 82.9% in the test with MDA-MB-231 breast; -2.3% (active) in the test on RXF 393 renal; 51.5% in the test on SF-268 CNS; 88.8% with SF-295 CNS; 92.4% in the test on SF-539 CNS. Moreover, the results for the growth in the test with UACC-257 melanoma and in the test with M14 melanoma were 92.5% and 97.2%, respectively.
On to `CCCn1cnc2c(c1=N)C(c1ccc(Cl)cc1)c1sc3c(F)cccc3c1O2` (stereo not given), for which the growth with NCI-H23 lung is 81.8%; with NCI-H226 lung, 85.5%; with NCI-H322M lung, 75.6%; with HOP-62 NSCLC it was 96.9%; in the test with NCI-H460 lung it was 66.2%; with HOP-92 NSCLC, 79.3%. Further, the growth with NCI-H522 lung was 69.7%; with A549/ATCC NSCLC, 76%; with 786-0 renal, 69.3%; in the test with COLO 205 colon, -67.9% (active); with DU-145 prostate it was 82.2%; in the test with K-562 leukemia it was 29.1%. Further, the growth with MALME-3M melanoma was 49.8%; in the test with MDA-MB-231 breast, 69.7%; in the test with RXF 393 renal, 72%; in the test with SF-268 CNS, 83.8%; with SF-295 CNS it was 93.8%; in the test with SF-539 CNS, 85.6%. For the same molecule, the growth in the test on UACC-257 melanoma is 105%; in the test on M14 melanoma it was 70.7%.
With `COc1cccc(/C=C/C(=O)/C=C(/C=C/c2cccc(OC)c2OC)OB(F)F)c1OC`, the growth in the test with NCI-H23 lung was 44.2%; with NCI-H226 lung it was 107%; in the test with NCI-H322M lung it was 92.5%; with HOP-62 NSCLC, 80.3%; with NCI-H460 lung it was 90.7%; in the test on HOP-92 NSCLC, 103%. Moreover, the growth in the test on NCI-H522 lung is 17.4%; in the test on A549/ATCC NSCLC it was 88.7%; in the test on 786-0 renal it was 45.1%; in the test with COLO 205 colon, 32.9%; in the test on DU-145 prostate it was 55.7%; in the test with K-562 leukemia, 32.9%. Moreover, the growth in the test with MALME-3M melanoma is 32%; in the test on MDA-MB-231 breast it was 60.3%; with RXF 393 renal, 102%; with SF-268 CNS it was 95.3%; in the test on SF-295 CNS it was 103%; in the test on SF-539 CNS, 57.7%. Also, the growth in the test with UACC-257 melanoma is 28.6%; in the test on M14 melanoma, 61.7%.
As for `N#CC1=C(N)Oc2c(ccc3cccnc23)C1c1ccccc1` (stereo not given), the growth in the test on NCI-H23 lung was 17.7%; in the test on NCI-H226 lung, 54%; in the test with NCI-H322M lung, 39.2%; in the test with HOP-62 NSCLC, 43.2%; in the test on NCI-H460 lung, 16%; in the test on HOP-92 NSCLC, 32.3%. Further, the growth in the test on NCI-H522 lung is 20.3%; in the test with A549/ATCC NSCLC, 32%; with 786-0 renal, 35.3%; with COLO 205 colon, 9.2% (active); in the test with DU-145 prostate, 17.6%; in the test with K-562 leukemia it was 17.2%. The growth was 47.9% with MALME-3M melanoma; 48.6% in the test with MDA-MB-231 breast; 4.49% (active) in the test on RXF 393 renal; 45.2% in the test on SF-268 CNS; 18.1% with SF-295 CNS; -39.6% (active) in the test on SF-539 CNS. Moreover, the values for the growth with UACC-257 melanoma and in the test on M14 melanoma were 74.4% and 20%, respectively.
Regarding `Brc1ccc(-c2nn(-c3ccccc3)cc2-c2nn[nH]n2)s1`, the growth in the test with NCI-H23 lung is 92.7%; in the test with NCI-H226 lung, 85.7%; with NCI-H322M lung it was 96%; in the test with HOP-62 NSCLC, 82.7%; in the test on NCI-H460 lung it was 102%; in the test on HOP-92 NSCLC it was 62.4%. In addition, the growth in the test on NCI-H522 lung was 84.1%; with A549/ATCC NSCLC it was 93.9%; with 786-0 renal, 88.1%; with COLO 205 colon it was 120%; with DU-145 prostate, 108%; in the test on K-562 leukemia, 87.2%. The growth was 103% in the test with MALME-3M melanoma; 87.3% in the test on MDA-MB-231 breast; 100% with RXF 393 renal; 92.8% in the test with SF-268 CNS; 82.6% with SF-295 CNS; 91.4% in the test with SF-539 CNS. Also, the growth in the test with UACC-257 melanoma is 98%; with M14 melanoma it was 96.9%.
For `COc1ccc(C(=O)/C=C/Nc2cc(-c3ccccc3)nn2-c2ccccc2)cc1`, the growth in the test on NCI-H23 lung was 90%; in the test with NCI-H226 lung, 79.8%; in the test with NCI-H322M lung, 93.2%; in the test with HOP-62 NSCLC, 102%; in the test on NCI-H460 lung, 98%; in the test with HOP-92 NSCLC, 80.8%. For the same molecule, the growth in the test with NCI-H522 lung was 82.7%; with A549/ATCC NSCLC it was 91.4%; in the test on 786-0 renal it was 89%; in the test with COLO 205 colon, 110%; in the test on DU-145 prostate it was 99.7%; in the test on K-562 leukemia, 80.8%. The growth in the test with MALME-3M melanoma was 100%; in the test with MDA-MB-231 breast, 93.4%; with RXF 393 renal it was 85.5%; with SF-268 CNS, 90.2%; in the test with SF-295 CNS, 95.2%; in the test on SF-539 CNS it was 95.2%. Besides, the growth is 90.8% with UACC-257 melanoma and 93% in the test on M14 melanoma.
On to `CCOC(=O)c1ccc2c(c1)[n+](=O)c(C(C)=O)c(C(F)(F)F)n2[O-]`, for which the growth was -16.9% (active) with NCI-H23 lung; 41.2% in the test on NCI-H226 lung; 94.4% in the test with NCI-H322M lung; 25.5% with HOP-62 NSCLC; -50.7% (active) in the test with NCI-H460 lung; -29.9% (active) in the test with HOP-92 NSCLC. Also, the growth is -83.8% (active) in the test with NCI-H522 lung; 19.2% in the test on A549/ATCC NSCLC; 11.4% in the test on 786-0 renal; -78.3% (active) with COLO 205 colon; -88.5% (active) in the test with DU-145 prostate; -76.7% (active) with K-562 leukemia. Besides, the growth in the test on MALME-3M melanoma is -40% (active); in the test on MDA-MB-231 breast, 22.2%; with RXF 393 renal it was 31.6%; in the test with SF-268 CNS it was -51.8% (active); in the test with SF-295 CNS it was 23%; with SF-539 CNS it was 29.7%. Moreover, the figures for the growth in the test on UACC-257 melanoma and with M14 melanoma were -37.1% (active) and 8.64% (active), respectively.
For `CS(=O)(=O)Nc1cc(-c2ccc3ncnc(Nc4cccc(Cl)c4)c3c2)cnc1Cl`, the growth with NCI-H23 lung is 6.5% (active); with NCI-H226 lung, 11.8%; in the test on NCI-H322M lung it was 1.07% (active); in the test on HOP-62 NSCLC, 3.9% (active); with NCI-H460 lung, 7.81% (active); in the test with HOP-92 NSCLC it was -22.5% (active). For the same molecule, the growth in the test on NCI-H522 lung is 2.07% (active); in the test with A549/ATCC NSCLC, -13.4% (active); in the test on 786-0 renal, 5.7% (active); with COLO 205 colon it was -49.4% (active); in the test on DU-145 prostate, 14.5%; in the test with K-562 leukemia, 18.9%. The growth is -25.7% (active) in the test with MALME-3M melanoma; 7.96% (active) in the test with MDA-MB-231 breast; -44% (active) in the test on RXF 393 renal; 13.9% in the test on SF-268 CNS; -22.6% (active) in the test on SF-295 CNS; -22% (active) with SF-539 CNS. The results for the growth in the test on UACC-257 melanoma and with M14 melanoma were -3.23% (active) and -2.15% (active), respectively.

For the origin of these results see PubChem BioAssay (NCI).
